Structures can show the parent of a compound that is named as a salt. ± gives the standard deviation of the averaged measurements.
These compounds were tested on Listeria monocytogenes 10403S (assay: growth inhibition relative to ceftriaxone-alone control; higher = stronger potentiation of ceftriaxone growth inhibition). Details: 10 µM; ceftriaxone 1 ug/ml; 12 h.
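Also: End-point A600 read in BHI broth at 37 °C with 2% DMSO, inhibition computed as (1 − OD with compound plus ceftriaxone ÷ OD with ceftriaxone only) × 100.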

Question: For `O=C(NCC1CC1)c1ccc(-c2cccc(C(=O)NC3CC3)c2)cc1`, which growth inhibition is on record?
Answer: -0.0355 ± 1.1%

Question: With `CC1=C(C(=O)Nc2ccc3[nH]ncc3c2)C(c2ccc(F)cc2)NC(=O)N1` (stereo not drawn) as the compound, how does the growth inhibition read?
Answer: 2.29 ± 1.7%

Question: For `OCCCNc1nccc(-c2c(-c3ccc(F)cc3)nn3cc(C(F)(F)F)ccc23)n1`, which growth inhibition is on record?
Answer: 15.6 ± 7.1%

Question: `CC(C)(CO)CNC(=O)c1ccc2c(c1)/C(=N/Nc1ccc(S(N)(=O)=O)cc1)C(=O)N2` was tested. Which growth inhibition did it give?
Answer: -13.4 ± 16%

Question: Which growth inhibition does the source give for `Cc1ccc(NC(=O)c2ccc(CN3CCN(C)CC3)cc2)cc1Nc1nccc(-c2cccnc2)n1` [Imatinib Mesylate] here?
Answer: 29.9 ± 17%

Question: With `C[C@H](NC(=O)/C(C#N)=C/c1cccc(Br)n1)c1ccccc1` as the compound, how does the growth inhibition read?
Answer: 99 ± 0.21%

Question: Which growth inhibition does the source give for `CS(=O)(=O)CCNCc1ccc(-c2ccc3ncnc(Nc4ccc(OCc5ccccc5)c(Br)c4)c3c2)o1` here?
Answer: -2.35 ± 3.3%

Question: How did the growth inhibition turn out when `COc1cc(Nc2ncc(F)c(Nc3ccc4c(n3)N(COP(=O)(O)O)C(=O)C(C)(C)O4)n2)cc(OC)c1OC` was run?
Answer: 10.1 ± 12%

Question: With `NC(=O)c1cc(-c2ccc(F)cc2)cc(-c2ccncc2)c1N` as the compound, how does the growth inhibition read?
Answer: -1.35 ± 1.1%

Question: How did the growth inhibition turn out when `COc1cc2ncn(-c3cc(O[C@H](C)c4ccccc4Cl)c(C(N)=O)s3)c2cc1OC` was run?
Answer: -3.78 ± 5.6%

Question: `Nc1ncc(-c2cccc(S(N)(=O)=O)c2)c2scc(-c3ccc(F)c(Cl)c3)c12` was tested. Which growth inhibition did it give?
Answer: -7.14 ± 12%

Question: How did the growth inhibition turn out when `COCC(=O)NC/C=C/c1ccc2ncnc(Nc3ccc(Oc4ccc(C)nc4)c(C)c3)c2c1` was run?
Answer: -5.16 ± 23%

Question: `O=C(Nc1n[nH]c2nc(-c3ccco3)ccc12)C1CC1` was tested. Which growth inhibition did it give?
Answer: 0.454 ± 0.64%

Question: Which growth inhibition does the source give for `Nc1nc(N)c2nc(-c3cccc(O)c3)cnc2n1` here?
Answer: 8.99 ± 4.4%

Question: With `Cc1cc(Nc2cc(N3CCN(C)CC3)nc(/C=C/c3ccccc3)n2)n[nH]1` as the compound, how does the growth inhibition read?
Answer: 85.7 ± 18%

Question: Which growth inhibition does the source give for `Cc1ccc(-c2cc3c(NC(=O)C4CC4)ncnc3o2)cc1` here?
Answer: -3.41 ± 5.3%

Question: With `CS(=O)(=O)CCNCc1ccc(-c2ccc3ncnc(Nc4ccc(OCc5ccccc5)c(C(F)(F)F)c4)c3c2)o1` as the compound, how does the growth inhibition read?
Answer: -5.15 ± 0.36%

Question: For `CCc1ccc(Oc2nccc(-c3c(-c4ccc(F)cc4)ncn3C3CCNCC3)n2)cc1`, which growth inhibition is on record?
Answer: 1.75 ± 23%

Question: For `O=C1NC(=O)/C(=C\c2ccc3nccnc3c2)S1`, which growth inhibition is on record?
Answer: 13.5 ± 10%

Question: Which growth inhibition does the source give for `Clc1ccc(C2(c3ccc(-c4cn[nH]c4)cc3)CCNCC2)cc1` here?
Answer: 100 ± 1.4%

Question: How did the growth inhibition turn out when `Cc1ccc(NC(=O)c2ccc(CN3CCN(C)CC3)cc2)cc1Nc1nccc(-c2cccnc2)n1` [Imatinib (Gleevec)] was run?
Answer: 16.3 ± 4.7%

Question: `NS(=O)(=O)c1ccc(N/N=C2\C(=O)Nc3ccc(C(=O)NCc4ccncc4)cc32)cc1` was tested. Which growth inhibition did it give?
Answer: -9.46 ± 18%

Question: With `CNC(=O)c1cc(Oc2ccc(NC(=O)Nc3cc(C(C)(C)C)nn3-c3ccc4ncccc4c3)c(F)c2)ccn1` [DCC-2036 (Rebastinib)] as the compound, how does the growth inhibition read?
Answer: 21 ± 0.51%

Question: How did the growth inhibition turn out when `COc1ccc2c3n(c(=NC(=O)c4cccnc4)nc2c1OC)CCN3` was run?
Answer: -0.968 ± 4.8%

Question: How did the growth inhibition turn out when `NCc1ccc(-n2c(-c3nonc3N)nc3cnccc32)cc1` was run?
Answer: -4.5 ± 3.6%

Question: With `C=CC(=O)Nc1cccc(Sc2nc(Nc3ccc(N4CCN(C)CC4)cc3)ncc2Cl)c1` as the compound, how does the growth inhibition read?
Answer: 94.1 ± 1.1%

Question: Which growth inhibition does the source give for `NC(=O)c1cccc(Nc2nccc(Nc3cccc(F)c3)n2)c1` here?
Answer: -4.52 ± 12%

Question: `CCS(=O)(=O)N1CC(CC#N)(n2cc(-c3ncnc4[nH]ccc34)cn2)C1` was tested. Which growth inhibition did it give?
Answer: 20.4 ± 0.71%

Question: With `C=CC(=O)Nc1cccc(Oc2nc(Nc3ccc(N4CCN(C)CC4)cc3OC)ncc2Cl)c1` as the compound, how does the growth inhibition read?
Answer: -1.74 ± 9.7%

Question: With `CNC(=O)Nc1ccc(-c2nc(N3CC4CCC(C3)O4)c3cnn(C4CCC5(CC4)OCCO5)c3n2)cc1` as the compound, how does the growth inhibition read?
Answer: 7.7 ± 6.6%

Question: `COc1cc(C)c(N(C)C(=O)CN(C)C)cc1Nc1nc(Nc2cccc(F)c2C(N)=O)c2cc[nH]c2n1` was tested. Which growth inhibition did it give?
Answer: -0.447 ± 1%

Question: Which growth inhibition does the source give for `Cc1cc(Nc2cc(CN3CCOCC3)c3nc(C)c(Cc4ccc(Cl)cc4F)n3n2)n[nH]1` here?
Answer: 12 ± 6.8%

Question: For `NC(=O)Cc1ccccc1Oc1nccc(-c2c(-c3ccc(F)cc3)ncn2C2CCNCC2)n1`, which growth inhibition is on record?
Answer: -2.82 ± 0.75%

Question: `CCCS(=O)(=O)Nc1ccc(F)c(C(=O)c2c[nH]c3ncc(-c4ccc(Cl)cc4)cc23)c1F` [Vemurafenib (PLX4032)] was tested. Which growth inhibition did it give?
Answer: -29.7 ± 26%

Question: `NC(=O)c1sc(-n2cnc3ccc(C(F)(F)F)cc32)cc1OCc1ccccc1Br` was tested. Which growth inhibition did it give?
Answer: -2.79 ± 1.9%

Question: How did the growth inhibition turn out when `COc1cc(C=NNc2ncnc3c2cnn3-c2ccccc2)ccc1O` was run?
Answer: 3.9 ± 5.4%

Question: Which growth inhibition does the source give for `COc1cc(C=NNc2ncnc3c2cnn3Cc2ccccc2)ccc1O` here?
Answer: -10.8 ± 3.7%

Question: With `CNC(=O)c1cc(COc2nnc(Nc3ccc(Cl)cc3)c3ccoc23)ccn1` [Telatinib (BAY 57-9352)] as the compound, how does the growth inhibition read?
Answer: 22.8 ± 32%

From the supplement of paper PMC5641865, “A screen for kinase inhibitors identifies antimicrobial imidazopyridine aminofurazans as specific inhibitors of the Listeria monocytogenes PASTA kinase PrkA” (The Journal of Biological Chemistry, 2017)
